Targets with a hit are over-represented here; the source holds about 7,900 in all. About 0.6% of all pairs of compound and target were hits. Values without a mark were called inactive.
Key:
Assay in all cases: log2 fold change, soluble protein after heating vs DMSO (PISA); higher = thermal stabilisation; K562 cells, 10 uM, 30 min; active = over 0.2 and 3.5 SD of the protein, either way, in both replicates (recomputed)
erlotinib = compound: C#Cc1cccc(Nc2ncnc3cc(OCCOC)c(OCCOC)cc23)c1 [erlotinib]
Outline: (§1)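 Soluble protein was quantified by TMTpro 16plex LC-MS/MS after channel sums were equalised. It was obtained as the supernatant after 21,000xg for 90 min from pooled aliquots of K562 cells (2×10^6 cells/mL, 10 μM compound, 30 min) heated for 3 min across 48°C-58°C and extracted in PBS with 0.5% NP-40 at 4°C. Thermal stability values are relative to control samples and come from duplicates. They are given as log2 fold changes.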

[1] = compound: C/C(=N\NC(=O)C1=CC(=CC=C1)S(=O)(=O)N2CCOCC2)/C3=C(C=CC(=C3)Cl)O
Outline: as §1

[2] = compound: C1=CC(=C(C=C1Cl)C2=NC3=NC=CN=C3C(=N2)NC4=CC=NC=C4)F
Outline: as §1

[3] = compound: C1=CC(=CC=C1C2=NC3=C(N2)C=C(C=C3)C(=O)N)OC4=CC=C(C=C4)Cl
Outline: as §1

[4] = compound: C1=CC2=C(C=CC(=C2)/C=C\3/C(=O)NC(=NCC4=CC=CS4)S3)N=C1
Outline: as §1

[5] = compound: C1=CC2=NC=CN=C2C=C1/C=C/3\C(=O)NC(=O)S3
Outline: as §1

[6] = compound: C1=CC=C(C=C1)C2=NC(=C(N2)C3=CC=NC=C3)C4=CC(=C(C=C4)Cl)O
Outline: as §1

[7] = compound: C1=CC=C2C(=C1)C3=NNC4=CC=CC(=C43)C2=O
Outline: as §1

[8] = compound: C1CCN(C1)C(=O)NC2=CC=CC(=C2)NC3=NC=C(C(=N3)NCCC4=CN=CN4)Br
Outline: as §1

[9] = compound: C1CN(CCC1(CC2=CC=C(C=C2)Cl)N)C3=NC=NC4=C3C=CN4
Outline: as §1

UniProt Q32M88, sequence (Q32M88 whole entry, looked up): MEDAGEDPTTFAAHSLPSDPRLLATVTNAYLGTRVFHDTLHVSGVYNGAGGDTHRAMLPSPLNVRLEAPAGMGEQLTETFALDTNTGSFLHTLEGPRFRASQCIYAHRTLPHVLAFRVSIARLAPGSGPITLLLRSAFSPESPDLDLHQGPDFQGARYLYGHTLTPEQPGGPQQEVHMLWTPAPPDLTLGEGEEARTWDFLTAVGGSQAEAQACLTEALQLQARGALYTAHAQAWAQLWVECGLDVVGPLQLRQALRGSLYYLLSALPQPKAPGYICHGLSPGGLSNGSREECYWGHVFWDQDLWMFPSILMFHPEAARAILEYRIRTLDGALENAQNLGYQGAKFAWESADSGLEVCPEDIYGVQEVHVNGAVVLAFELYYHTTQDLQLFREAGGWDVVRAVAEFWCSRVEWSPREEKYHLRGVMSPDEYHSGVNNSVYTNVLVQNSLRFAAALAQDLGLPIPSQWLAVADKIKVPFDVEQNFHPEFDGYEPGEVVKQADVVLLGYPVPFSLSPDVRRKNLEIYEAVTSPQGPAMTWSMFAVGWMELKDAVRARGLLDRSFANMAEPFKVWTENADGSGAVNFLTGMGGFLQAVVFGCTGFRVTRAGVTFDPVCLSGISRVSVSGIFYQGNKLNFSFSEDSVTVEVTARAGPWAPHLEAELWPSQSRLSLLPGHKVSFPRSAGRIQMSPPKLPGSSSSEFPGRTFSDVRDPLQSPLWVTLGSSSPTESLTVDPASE
UniProt Q92871, sequence (Q92871 whole entry, looked up): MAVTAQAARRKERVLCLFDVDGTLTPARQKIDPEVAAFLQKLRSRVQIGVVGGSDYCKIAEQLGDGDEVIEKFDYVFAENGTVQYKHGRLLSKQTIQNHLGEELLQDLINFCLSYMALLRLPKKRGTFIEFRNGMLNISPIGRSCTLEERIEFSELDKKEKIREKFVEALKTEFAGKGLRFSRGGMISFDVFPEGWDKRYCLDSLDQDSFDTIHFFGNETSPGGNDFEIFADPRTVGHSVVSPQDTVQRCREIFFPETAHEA
UniProt Q13362, sequence (Q13362 whole entry, looked up): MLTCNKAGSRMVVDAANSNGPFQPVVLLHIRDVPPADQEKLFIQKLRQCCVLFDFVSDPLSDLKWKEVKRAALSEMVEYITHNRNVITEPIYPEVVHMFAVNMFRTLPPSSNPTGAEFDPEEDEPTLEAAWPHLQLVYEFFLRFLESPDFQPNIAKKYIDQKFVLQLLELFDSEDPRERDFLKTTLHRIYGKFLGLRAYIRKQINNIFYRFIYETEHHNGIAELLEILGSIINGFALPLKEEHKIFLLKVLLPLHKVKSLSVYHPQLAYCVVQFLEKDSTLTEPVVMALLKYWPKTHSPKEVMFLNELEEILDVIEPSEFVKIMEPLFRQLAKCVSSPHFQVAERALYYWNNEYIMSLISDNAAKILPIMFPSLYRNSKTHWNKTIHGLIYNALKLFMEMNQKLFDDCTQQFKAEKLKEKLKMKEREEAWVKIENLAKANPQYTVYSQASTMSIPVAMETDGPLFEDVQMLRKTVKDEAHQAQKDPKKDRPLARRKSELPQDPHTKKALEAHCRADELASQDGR
UniProt P62195, sequence (P62195 whole entry, looked up): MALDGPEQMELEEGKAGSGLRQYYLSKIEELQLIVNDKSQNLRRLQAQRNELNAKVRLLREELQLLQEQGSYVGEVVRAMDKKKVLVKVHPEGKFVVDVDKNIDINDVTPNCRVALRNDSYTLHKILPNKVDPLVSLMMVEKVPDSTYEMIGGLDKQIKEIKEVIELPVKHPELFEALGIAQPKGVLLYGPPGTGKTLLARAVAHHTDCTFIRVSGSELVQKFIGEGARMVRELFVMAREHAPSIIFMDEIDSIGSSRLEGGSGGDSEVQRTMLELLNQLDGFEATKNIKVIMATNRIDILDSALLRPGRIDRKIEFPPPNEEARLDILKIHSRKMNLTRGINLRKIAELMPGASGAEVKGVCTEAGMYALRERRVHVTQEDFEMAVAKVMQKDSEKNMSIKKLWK
UniProt Q8N8N7, sequence (Q8N8N7 whole entry, looked up): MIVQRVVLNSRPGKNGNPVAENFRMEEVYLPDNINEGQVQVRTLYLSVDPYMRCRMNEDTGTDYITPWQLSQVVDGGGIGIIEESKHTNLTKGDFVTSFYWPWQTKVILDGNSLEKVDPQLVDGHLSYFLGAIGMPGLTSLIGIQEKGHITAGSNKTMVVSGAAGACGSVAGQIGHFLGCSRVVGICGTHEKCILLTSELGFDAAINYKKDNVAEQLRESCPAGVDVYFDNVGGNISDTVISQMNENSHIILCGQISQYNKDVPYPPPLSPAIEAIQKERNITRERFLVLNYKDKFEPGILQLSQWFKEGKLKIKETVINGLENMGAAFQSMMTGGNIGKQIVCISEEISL
UniProt P46019, sequence (P46019 whole entry, looked up): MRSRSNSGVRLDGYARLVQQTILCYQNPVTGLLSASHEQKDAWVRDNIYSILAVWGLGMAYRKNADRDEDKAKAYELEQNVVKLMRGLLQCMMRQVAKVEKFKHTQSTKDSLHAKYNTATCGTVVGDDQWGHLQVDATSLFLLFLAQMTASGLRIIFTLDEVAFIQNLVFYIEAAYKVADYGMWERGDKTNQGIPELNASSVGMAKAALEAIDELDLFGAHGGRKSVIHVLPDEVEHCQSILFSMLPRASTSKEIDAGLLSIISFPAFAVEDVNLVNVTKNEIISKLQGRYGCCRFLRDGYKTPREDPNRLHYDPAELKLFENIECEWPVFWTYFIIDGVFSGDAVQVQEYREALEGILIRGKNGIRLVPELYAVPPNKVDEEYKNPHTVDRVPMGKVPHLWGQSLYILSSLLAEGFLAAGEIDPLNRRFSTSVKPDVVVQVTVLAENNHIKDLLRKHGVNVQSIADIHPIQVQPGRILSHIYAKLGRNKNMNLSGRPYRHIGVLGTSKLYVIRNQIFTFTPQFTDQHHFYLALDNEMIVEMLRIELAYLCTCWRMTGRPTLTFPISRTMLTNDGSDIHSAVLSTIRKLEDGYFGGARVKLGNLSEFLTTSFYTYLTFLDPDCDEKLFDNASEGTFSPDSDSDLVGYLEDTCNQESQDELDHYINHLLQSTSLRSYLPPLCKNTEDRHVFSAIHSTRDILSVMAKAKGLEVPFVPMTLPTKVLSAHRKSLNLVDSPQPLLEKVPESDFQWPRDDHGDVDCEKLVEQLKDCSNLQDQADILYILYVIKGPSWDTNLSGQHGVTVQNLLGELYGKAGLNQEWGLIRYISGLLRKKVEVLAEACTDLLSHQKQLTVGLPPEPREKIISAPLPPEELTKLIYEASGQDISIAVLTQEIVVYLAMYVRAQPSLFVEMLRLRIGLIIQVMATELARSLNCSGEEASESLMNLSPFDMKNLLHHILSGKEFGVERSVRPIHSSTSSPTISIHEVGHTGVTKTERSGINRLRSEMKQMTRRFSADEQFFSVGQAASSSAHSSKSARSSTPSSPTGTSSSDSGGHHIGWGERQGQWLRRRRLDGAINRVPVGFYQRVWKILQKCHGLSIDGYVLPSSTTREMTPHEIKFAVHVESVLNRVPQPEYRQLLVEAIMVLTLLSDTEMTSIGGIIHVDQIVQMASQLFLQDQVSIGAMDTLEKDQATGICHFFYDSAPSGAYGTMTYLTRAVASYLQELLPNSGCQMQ
UniProt O43164, sequence (O43164 whole entry, looked up): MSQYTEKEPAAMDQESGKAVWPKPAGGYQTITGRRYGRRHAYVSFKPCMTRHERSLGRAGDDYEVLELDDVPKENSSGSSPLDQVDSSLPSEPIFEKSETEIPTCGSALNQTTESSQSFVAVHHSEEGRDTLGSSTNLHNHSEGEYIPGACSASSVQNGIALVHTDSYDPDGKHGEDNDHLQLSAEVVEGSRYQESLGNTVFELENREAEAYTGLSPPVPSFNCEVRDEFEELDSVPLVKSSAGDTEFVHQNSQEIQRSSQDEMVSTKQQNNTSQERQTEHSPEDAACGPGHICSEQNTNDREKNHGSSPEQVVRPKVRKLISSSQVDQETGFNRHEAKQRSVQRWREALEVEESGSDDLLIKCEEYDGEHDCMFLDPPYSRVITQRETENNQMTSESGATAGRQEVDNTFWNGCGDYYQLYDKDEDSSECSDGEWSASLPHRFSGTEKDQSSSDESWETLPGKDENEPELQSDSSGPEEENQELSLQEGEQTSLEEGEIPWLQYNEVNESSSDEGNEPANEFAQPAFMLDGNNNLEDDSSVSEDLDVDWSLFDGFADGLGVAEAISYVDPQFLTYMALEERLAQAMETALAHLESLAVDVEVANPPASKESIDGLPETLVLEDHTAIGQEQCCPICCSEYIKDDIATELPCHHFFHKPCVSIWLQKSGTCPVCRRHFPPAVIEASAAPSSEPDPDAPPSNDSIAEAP
UniProt P78356, sequence (P78356 whole entry, looked up): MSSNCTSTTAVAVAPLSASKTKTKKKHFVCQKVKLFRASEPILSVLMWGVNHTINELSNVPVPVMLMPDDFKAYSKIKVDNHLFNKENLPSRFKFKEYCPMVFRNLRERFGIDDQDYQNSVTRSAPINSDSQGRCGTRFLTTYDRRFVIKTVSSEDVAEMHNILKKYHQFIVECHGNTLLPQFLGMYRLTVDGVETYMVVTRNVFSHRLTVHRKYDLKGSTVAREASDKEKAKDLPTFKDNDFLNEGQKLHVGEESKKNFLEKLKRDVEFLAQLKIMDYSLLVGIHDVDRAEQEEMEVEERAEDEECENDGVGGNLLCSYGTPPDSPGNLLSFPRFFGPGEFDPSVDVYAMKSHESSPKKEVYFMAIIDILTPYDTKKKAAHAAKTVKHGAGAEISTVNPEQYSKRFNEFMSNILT
UniProt Q8N165, sequence (Q8N165 whole entry, looked up): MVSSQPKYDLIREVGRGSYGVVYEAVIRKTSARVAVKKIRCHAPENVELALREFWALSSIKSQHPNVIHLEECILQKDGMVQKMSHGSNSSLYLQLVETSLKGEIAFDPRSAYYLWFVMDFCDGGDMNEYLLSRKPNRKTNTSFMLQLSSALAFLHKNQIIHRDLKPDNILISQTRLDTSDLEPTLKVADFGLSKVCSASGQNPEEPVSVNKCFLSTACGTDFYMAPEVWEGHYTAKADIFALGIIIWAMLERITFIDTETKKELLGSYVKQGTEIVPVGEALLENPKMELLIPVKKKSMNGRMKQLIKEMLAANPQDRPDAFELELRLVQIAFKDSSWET

Target | log2 fold change (erlotinib) | log2 fold change [1] | log2 fold change [2] | log2 fold change [3] | log2 fold change [4] | log2 fold change [5] | log2 fold change [6] | log2 fold change [7] | log2 fold change [8] | log2 fold change [9]
PRPF38B (UniProt Q5VTL8) | -0.016 | 0.022 | -0.049 | 0.082 | -0.184 | -0.085 | -0.027 | -0.146 | -0.018 | -0.054
PHKA2 (UniProt P46019) | -0.077 | 0.029 | 0.041 | -0.008 | -0.011 | 0.041 | -0.028 | -0.026 | 0.004 | 0.004
PUM1 isoform 3 (UniProt Q14671) | -0.023 | 0 | 0.04 | 0.034 | 0.047 | 0.003 | -0.013 | 0.003 | -0.057 | 0.028
PCBP1 (UniProt Q15365) | -0.009 | 0.092 | 0.062 | -0.031 | 0.011 | -0.002 | 0.057 | 0.031 | -0.034 | 0.002
PSMC5 (UniProt P62195) | -0.116 | -0.044 | -0.029 | 0.021 | -0.022 | -0.03 | -0.007 | 0.019 | 0.021 | -0.032
PTGR2 (UniProt Q8N8N7) | -0.015 | -0.027 | 0.016 | -0.023 | 0.365 | -0.01 | 0.062 | 0.056 | -0.023 | 0.131
PLCB3 (UniProt Q01970) | -0.004 | 0.028 | 0.005 | 0.023 | 0.054 | 0.016 | -0.011 | 0.034 | -0.057 | -0.07
PPP2R5C isoform 5 (UniProt Q13362) | 0.028 | 0.021 | 0.015 | -0.014 | 0.009 | -0.036 | 0.004 | 0.047 | -0.018 | -0.002
PLCG1 isoform 2 (UniProt P19174) | 0.052 | -0.054 | -0.09 | 0.067 | 0.119 | 0.029 | 0.006 | 0.017 | 0.052 | -0.06
PRKAA1 isoform 2 (UniProt Q13131) | 0 | 0.026 | 0.084 | 0.045 | 0.018 | 0.013 | 0.012 | -0.051 | -0.034 | 0.012
PTPN12 (UniProt Q05209) | 0.005 | -0.007 | -0.011 | 0.004 | 0.022 | 0.101 | -0.021 | -0.036 | -0.039 | -0.05
PRKAB2 (UniProt O43741) | -0.054 | 0.29 | 0.103 | 0.032 | -0.022 | -0.115 | 0.203 | 0.144 | -0.218 | 0.064
PJA2 (UniProt O43164) | -0.006 | -0.047 | -0.049 | 0.018 | 0.003 | 0.071 | -0.061 | -0.112 | -0.024 | -0.009
PIGG (UniProt Q5H8A4) | -0.002 | 0.016 | -0.009 | 0.027 | 0.023 | 0.014 | -0.013 | -0.003 | -0.016 | 0.067
PHKG2 (UniProt P15735) | -0.067 | -0.078 | 0.021 | -0.003 | -0.055 | -0.113 | 0.034 | 0.076 | -0.159 | 0.029
PTDSS1 (UniProt P48651) | -0.076 | -0.12 | -0.099 | 0.045 | -0.031 | -0.114 | 0.03 | 0.041 | 0.016 | -0.058
POLR3K (UniProt Q9Y2Y1) | -0.082 | 0.005 | -0.005 | 0.007 | -0.057 | -0.038 | -0.235 (active) | -0.056 | -0.006 | 0.031
PIP4P1 isoform 2 (UniProt Q86T03) | 0.057 | 0.001 | 0.052 | -0.014 | -0.104 | 0.068 | 0.002 | 0.035 | -0.028 | 0.101
PDIK1L (UniProt Q8N165) | -0.075 | 0.083 | -0.031 | -0.052 | 0.034 | 0.115 | -0.034 | 0.197 | 0.023 | -0.007
PGGHG (UniProt Q32M88) | 0.059 | 0.114 | 0.024 | 0.002 | -0.44 (active) | 0.048 | -0.049 | -0.248 | -0.225 | 0.119
PIP4K2B (UniProt P78356) | 0.16 | -0.022 | 0.082 | -0.083 | 0.017 | 0.244 | 0.104 | 0.096 | 0.13 | 0.037
POLR2E (UniProt P19388) | 0.022 | 0.021 | 0.038 | 0.057 | -0.054 | 0.007 | 0.013 | -0.02 | -0.01 | 0.011
PSMD2 (UniProt Q13200) | -0.095 | -0.095 | -0.042 | -0.001 | -0.043 | -0.024 | 0.007 | 0.016 | 0.005 | -0.021
PSMD3 (UniProt O43242) | -0.074 | -0.05 | -0.072 | 0.002 | -0.022 | -0.028 | 0.008 | 0.033 | -0.012 | -0.066
PDCD6 (UniProt O75340) | -0.006 | 0.038 | 0.066 | 0.004 | 0.034 | 0.02 | -0.061 | 0.029 | 0.024 | -0.048
PMM1 (UniProt Q92871) | -0.021 | -0.041 | 0.004 | 0.065 | 0.1 | 0.002 | -0.007 | -0.049 | 0.001 | 0.036
PPP6R1 (UniProt Q9UPN7) | -0.022 | -0.017 | 0.013 | -0.004 | 0.025 | 0.012 | -0.022 | -0.039 | -0.014 | 0.033
PECAM1 (UniProt P16284) | -0.039 | 0.072 | -0.055 | 0.057 | 0.054 | -0.024 | -0.05 | -0.133 | 0.057 | 0.021
PGGT1B (UniProt P53609) | 0.024 | 0.036 | 0.114 | 0.006 | 0.049 | -0.002 | 0.021 | -0.036 | 0.054 | 0.027
PSMD5 (UniProt Q16401) | -0.015 | 0.038 | 0.063 | -0.007 | 0 | 0.027 | -0.001 | -0.012 | 0.014 | -0.004

— the supplement of paper PMC10849652
